Experiment [1] in a line: optical density shifts of acrAB sulA E. coli – strain DRC41, OD650, 48 h, E. coli filamentation inducer project, primary screen (AID 1152).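 Note: E. coli MC1000 strain DRC41 lacking acrAB efflux pump and sulA.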 The conditions noted are these: higher = more signal, called active from +8 up or from −8 down.
Experiment [2] can be described thus: probe aLefty1 binding on compound microarray – biochemical, small-molecule microarray, 635/667 nm fluorescence, primary screen (AID 1153).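 Note: score merges spot fluorescence with signal-to-noise ratio from the scanned slide images.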 The conditions noted are these: higher = more signal.
Experiment [3] is described as follows: plasmodial surface anion channel blockers, osmotic lysis – cell-based, P. falciparum Indochina, OD700, 1 h, primary screen (AID 1154). The conditions noted are these: P. falciparum Indochina infected RBC osmotic lysis, higher = more signal, called active from +8 up or from −8 down.
A short description of experiment [4]: plasmodial surface anion channel blockers, osmotic lysis – cell-based, P. falciparum Indochina, OD700, 2 h, primary screen (AID 1155).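 Note: lysis reports solute entry through the parasite surface anion channel PSAC.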 The conditions noted are these: P. falciparum Indochina infected erythrocytes, higher = more signal, called active from +8 up or from −8 down.
Experiment [5] can be described thus: changes in parasitized red cell lysis, either direction – P. falciparum Indochina, OD700, 3 h, PSAC antagonist project, primary screen (AID 1156). The conditions noted are these: P. falciparum-infected erythrocytes, osmotic lysis, higher = more signal, called active from +8 up or from −8 down.
Experiment [6] is described as follows: plasmodial surface anion channel blockers, osmotic lysis – cell-based, P. falciparum Indochina, OD700, 18 h, primary screen (AID 1157). The conditions noted are these: P. falciparum Indochina infected erythrocytes, osmotic lysis OD700, 18 h; higher = more signal, called active from +8 up or from −8 down.
A short description of experiment [7]: S6 kinase pathway phospho-S6 level changes – cell-based, A549, cytoblot, luminescence, serum-stimulated, primary screen (AID 1158).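 Note: serum-stimulated A549 lung adenocarcinoma cells; signal is phosphorylated S6 detected by cytoblot immunostaining with HRP secondary.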 The conditions noted are these: 5 h, higher = more signal.
For experiment [8], the target named is NADPH oxidase 2 (Homo sapiens) (UniProt P04839). Kind of experiment: compounds shifting NOX2 Amplex Red fluorescence – cell-based, HEK293-NOX2, PMA-stimulated, NOX inhibitor project, primary screen (AID 1159). Note: test concentration not given here. The conditions noted are these: 45 min, higher = more signal, called active from +8 up or from −8 down.
The target in experiment [9] is NADPH oxidase 4 (Homo sapiens) (UniProt Q9NPH5). Put plainly: compounds shifting NOX4 Amplex Red fluorescence – cell-based, HEK293-NOX4, tetracycline-induced, NOX inhibitor project, primary screen (AID 1160). The conditions noted are these: HEK293-NOX4, Amplex Red H2O2 fluorescence, 45 min; higher = more signal, called active from +8 up or from −8 down.
In experiment [10] the target is NADPH oxidase 5 (Homo sapiens) (UniProt Q96PH1). Put plainly: compounds shifting NOX5 Amplex Red fluorescence – cell-based, HEK293-NOX5, NOX inhibitor project, primary screen (AID 1161). Conditions: HEK293-NOX5, ionomycin, 45 min, higher = more signal.

The results in this text go back to PubChem BioAssay.

Each structure is given as a SMILES string. Calls of active or inactive are those of the source.

Chain of NADPH oxidase 5 (Homo sapiens) (Q96PH1 whole entry, looked up): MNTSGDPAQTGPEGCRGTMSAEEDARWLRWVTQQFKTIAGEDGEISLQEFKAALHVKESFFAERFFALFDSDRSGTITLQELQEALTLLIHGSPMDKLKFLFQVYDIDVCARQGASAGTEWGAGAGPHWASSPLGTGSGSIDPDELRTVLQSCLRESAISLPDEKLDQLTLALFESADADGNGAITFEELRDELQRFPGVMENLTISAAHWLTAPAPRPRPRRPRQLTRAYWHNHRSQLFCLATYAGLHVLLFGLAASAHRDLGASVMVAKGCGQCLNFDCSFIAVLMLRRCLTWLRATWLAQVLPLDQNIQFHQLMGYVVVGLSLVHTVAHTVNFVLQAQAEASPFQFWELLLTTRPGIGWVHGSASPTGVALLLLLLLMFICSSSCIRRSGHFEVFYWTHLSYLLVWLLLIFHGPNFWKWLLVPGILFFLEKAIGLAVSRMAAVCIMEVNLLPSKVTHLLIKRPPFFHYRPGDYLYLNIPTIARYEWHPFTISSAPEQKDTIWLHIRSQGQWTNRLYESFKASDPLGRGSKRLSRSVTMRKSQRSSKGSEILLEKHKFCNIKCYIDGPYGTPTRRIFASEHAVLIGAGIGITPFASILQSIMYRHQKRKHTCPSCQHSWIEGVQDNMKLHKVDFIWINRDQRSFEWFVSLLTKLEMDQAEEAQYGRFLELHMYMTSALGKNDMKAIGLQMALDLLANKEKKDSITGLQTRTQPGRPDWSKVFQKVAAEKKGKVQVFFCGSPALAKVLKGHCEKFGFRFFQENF
Chain of NADPH oxidase 4 (Homo sapiens) (Q9NPH5 whole entry, looked up): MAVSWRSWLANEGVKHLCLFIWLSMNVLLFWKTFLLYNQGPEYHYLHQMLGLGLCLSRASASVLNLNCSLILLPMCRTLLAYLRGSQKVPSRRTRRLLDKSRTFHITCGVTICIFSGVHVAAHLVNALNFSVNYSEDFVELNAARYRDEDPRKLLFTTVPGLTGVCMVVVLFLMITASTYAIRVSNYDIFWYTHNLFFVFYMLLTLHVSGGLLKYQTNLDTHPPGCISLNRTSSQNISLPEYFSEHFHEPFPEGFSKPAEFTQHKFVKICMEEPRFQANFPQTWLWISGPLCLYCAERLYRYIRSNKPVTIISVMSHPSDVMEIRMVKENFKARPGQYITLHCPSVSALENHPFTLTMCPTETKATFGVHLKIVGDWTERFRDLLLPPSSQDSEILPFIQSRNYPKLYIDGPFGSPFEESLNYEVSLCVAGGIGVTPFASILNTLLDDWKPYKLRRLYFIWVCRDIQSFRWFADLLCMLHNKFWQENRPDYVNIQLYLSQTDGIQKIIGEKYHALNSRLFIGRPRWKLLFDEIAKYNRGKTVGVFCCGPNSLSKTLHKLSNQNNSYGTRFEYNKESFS
Chain of NADPH oxidase 2 (Homo sapiens) (P04839 whole entry, looked up): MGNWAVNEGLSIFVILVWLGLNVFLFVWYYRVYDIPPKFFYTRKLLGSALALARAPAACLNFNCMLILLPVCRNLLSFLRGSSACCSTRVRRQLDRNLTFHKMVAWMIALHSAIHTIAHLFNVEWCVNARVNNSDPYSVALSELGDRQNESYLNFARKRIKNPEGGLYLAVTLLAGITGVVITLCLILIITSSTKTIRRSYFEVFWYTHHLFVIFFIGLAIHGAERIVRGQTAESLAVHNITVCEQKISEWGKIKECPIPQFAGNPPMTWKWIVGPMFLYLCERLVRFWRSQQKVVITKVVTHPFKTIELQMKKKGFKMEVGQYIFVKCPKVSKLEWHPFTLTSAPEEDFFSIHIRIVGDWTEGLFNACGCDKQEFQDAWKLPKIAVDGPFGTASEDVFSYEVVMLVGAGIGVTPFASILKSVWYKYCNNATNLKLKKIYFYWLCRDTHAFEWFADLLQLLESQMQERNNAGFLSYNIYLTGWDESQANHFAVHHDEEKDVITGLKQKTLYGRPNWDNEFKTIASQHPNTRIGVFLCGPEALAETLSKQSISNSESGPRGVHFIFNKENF

As for `CCOC(=O)C1=C[C@@H](C(C)C)N(S(=O)(=O)c2ccc(C)cc2)[C@H]1c1ccc(C(C)C)cc1`, the z-score in [1] is -0.39 (inactive); in experiment [3], 0.431 (inactive); in experiment [4], 0.749 (inactive); in experiment [5] it was 0.4 (inactive); in experiment [6], 0.367 (inactive); in experiment [7], -0.234. In addition, the z-score in experiment [8] is -0.5 (inactive); in [9] it was -0.195 (inactive); in [10], -0.151. In addition, the composite z-score in [2] is 0.262.

On to `C=CCOC(=O)[C@@H]1[C@H]2C(=O)O[C@H](c3ccccc3)[C@H](c3ccccc3)N2[C@H](c2ccc(OCCOC(=O)[C@@H]3C[C@@H]4C(=O)NCC(=O)N4[C@@H]3c3cccc(OCCO)c3)cc2)[C@@]12C(=O)Nc1ccc(I)cc12`, for which the z-score in experiment [1] is -0.407 (inactive); in [3] it was 2.11 (inactive); in experiment [4], 0.636 (inactive); in experiment [5], 1.64 (inactive); in [6], 0.572 (inactive); in experiment [7] it was -0.5. Further, the z-score in [8] is 1.72 (inactive); in experiment [9], 1.19 (inactive); in experiment [10], 1.37. In [2], this compound came in with a composite z-score of 0.42.

With `COCCCNC(=O)[C@@]1(C)c2ccccc2C(=O)N(Cc2cc(C(F)(F)F)cc(C(F)(F)F)c2)[C@H]1c1ccc(CO)cc1`, the z-score in [1] was 0.811 (inactive); in experiment [3], 3.5 (inactive); in [4], -0.185 (inactive); in [5], -0.583 (inactive); in [6], 0.472 (inactive); in [7] it was -0.434. Moreover, the z-score in experiment [8] was -1.09 (inactive); in experiment [9] it was -0.274 (inactive); in experiment [10], -0.706. Also, the composite z-score in [2] is -0.0969.

On to `[N-]=[N+]=NCc1ccccc1C[C@]1(C(=O)O)N=C(c2ccc(OCCCO)cc2)O[C@H]1c1ccccc1`, for which the z-score is -0.0931 (inactive) in [1]; 9.62 (active) in experiment [3]; 0.754 (inactive) in experiment [4]; -0.468 (inactive) in experiment [5]; -0.0988 (inactive) in experiment [6]; -0.381 in experiment [7]. In addition, the z-score is 0.453 (inactive) in [8], 1.4 (inactive) in experiment [9] and 1.68 in experiment [10]. The composite z-score in [2] worked out at 0.0299.

In the case of `COC(=O)C(CC#Cc1ccc2c(c1)[C@]1(C(=O)N2)[C@H](c2ccc(OCCO)cc2)N2[C@H](c3ccccc3)[C@H](c3ccccc3)OC(=O)[C@H]2[C@@H]1C(=O)NC[C@H](O)c1ccccc1)C(=O)OC`, the z-score was 1.57 (inactive) in experiment [1]; 2.5 (inactive) in experiment [3]; 1.14 (inactive) in experiment [4]; 0.829 (inactive) in experiment [5]; 0.664 (inactive) in [6]; 0.219 in experiment [7]. The z-score in experiment [8] is 2.1 (inactive); in [9] it was 1.2 (inactive); in experiment [10] it was 0.489. In [2], this compound registered a composite z-score of 0.0903.

`CC(C)C(=C=CC[C@H](O)c1ccccc1OCCO)C[C@H](O)c1ccccn1`: the z-score in experiment [1] was 0.843 (inactive); in experiment [3] it was 4.75 (inactive); in experiment [4] it was 0.673 (inactive); in experiment [5] it was 2.42 (inactive); in experiment [6], 0.454 (inactive); in experiment [7] it was 1.16. The z-score was -0.222 (inactive) in experiment [8], -0.323 (inactive) in [9] and -1.28 in experiment [10]. In addition, the composite z-score in experiment [2] was determined as 0.129.

`Cc1ccc([C@H]2C(C(=O)O)=C[C@@H](C)N2S(=O)(=O)c2ccc(C)cc2)cc1`: the z-score in experiment [1] is -0.832 (inactive); in experiment [3], 1 (inactive); in experiment [4], 0.587 (inactive); in experiment [5] it was 0.018 (inactive); in experiment [6], 0.39 (inactive); in experiment [7], -0.848. Further, the values for the z-score in experiment [8], in experiment [9] and in [10] were 0.534 (inactive), 0.259 (inactive) and 0.101, respectively. This compound showed a composite z-score in [2] of -0.149.

On to `CC(C)C(=C=CC[C@H](O)c1cccc(OCCO)c1)C[C@H](O)COCc1ccccc1`, for which the z-score in experiment [1] is 0.142 (inactive); in [3] it was 12.8 (active); in experiment [4], 2.04 (inactive); in experiment [5], 0.367 (inactive); in [6] it was 0.627 (inactive); in [7] it was -0.145. Further, the figures for the z-score in [8], in experiment [9] and in experiment [10] were -1.77 (inactive), -0.716 (inactive) and -2.13, respectively. In addition, the composite z-score in experiment [2] was determined as 0.0455.

For `Cc1ccc(S[C@]2(C(=O)NCc3ccccc3)CC(=O)N(Cc3ccccc3)[C@@H]2c2ccc(CO)cc2)cc1`, the z-score in [1] is -1.24 (inactive); in experiment [3] it was 1.27 (inactive); in experiment [4], 0.115 (inactive); in experiment [5], -0.376 (inactive); in experiment [6] it was -0.234 (inactive); in experiment [7] it was 0.0768. For the same compound, the z-score in experiment [8] is -1.51 (inactive); in [9], 0.494 (inactive); in [10], -0.189. Also, in experiment [2], the composite z-score is -0.188.

As for `CCN(CC)c1ccc(N2CC=CC34O[C@@H]5C=CCCOC(=O)C5[C@H]3C(=O)N(CCCCCO)[C@@H]4C2=O)cc1` (stereo not given in full), the z-score was 2.82 (inactive) in [1]; 2 (inactive) in experiment [3]; -0.0803 (inactive) in experiment [4]; 1.11 (inactive) in experiment [5]; 0.352 (inactive) in [6]; -0.195 in [7]. Besides, the z-score was -0.11 (inactive) in [8], 0.604 (inactive) in experiment [9] and 0.895 in [10]. The compound further returned a composite z-score in [2] of 0.0391.

Take `CN(C)C(=O)[C@]1(CCC(=O)OC(C)(C)C)N=C(c2ccc(OCCCO)cc2)O[C@@H]1c1ccccc1N=[N+]=[N-]`: the z-score in experiment [1] was 0.761 (inactive); in experiment [3] it was 31 (active); in [4], 29.8 (active); in [5] it was 1.37 (inactive); in experiment [6], 2.34 (inactive); in experiment [7], -0.294. For the same compound, the values for the z-score in experiment [8], in [9] and in [10] were -4.53 (inactive), -0.32 (inactive) and -1.98, respectively. The same compound came in with a composite z-score in [2] of 1.33.
